Assay results from PubChem BioAssay AID1259318 (Sanford-Burnham Center for Chemical Genomics, 2017).
In all, about 370,000 compounds went through this assay and about 3,000 (0.81%) were called active. The sample holds actives, similar compounds and a random draw of the others, so the mix is not that of the screen.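 Rule for the calls: active = activity above about 14% (limit read from the data; passing the limit was not always enough); inactive = the rest.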

target: Nuclear receptor subfamily 1 group D member 1 (Homo sapiens) (UniProt P20393); assay: modulators of Rev-erb alpha DNA binding, primary screen, biochemical, FITC-DNA, fluorescence polarization, uHTS (AID 1259318); settings: Rev-erbα–FITC-DNA binding, 90 min, at 10 µM, hits give high values;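 note: 0% = DMSO wells with 35 nM protein and 100% = DMSO wells with 750 nM protein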
Sequence (P20393 whole entry, looked up): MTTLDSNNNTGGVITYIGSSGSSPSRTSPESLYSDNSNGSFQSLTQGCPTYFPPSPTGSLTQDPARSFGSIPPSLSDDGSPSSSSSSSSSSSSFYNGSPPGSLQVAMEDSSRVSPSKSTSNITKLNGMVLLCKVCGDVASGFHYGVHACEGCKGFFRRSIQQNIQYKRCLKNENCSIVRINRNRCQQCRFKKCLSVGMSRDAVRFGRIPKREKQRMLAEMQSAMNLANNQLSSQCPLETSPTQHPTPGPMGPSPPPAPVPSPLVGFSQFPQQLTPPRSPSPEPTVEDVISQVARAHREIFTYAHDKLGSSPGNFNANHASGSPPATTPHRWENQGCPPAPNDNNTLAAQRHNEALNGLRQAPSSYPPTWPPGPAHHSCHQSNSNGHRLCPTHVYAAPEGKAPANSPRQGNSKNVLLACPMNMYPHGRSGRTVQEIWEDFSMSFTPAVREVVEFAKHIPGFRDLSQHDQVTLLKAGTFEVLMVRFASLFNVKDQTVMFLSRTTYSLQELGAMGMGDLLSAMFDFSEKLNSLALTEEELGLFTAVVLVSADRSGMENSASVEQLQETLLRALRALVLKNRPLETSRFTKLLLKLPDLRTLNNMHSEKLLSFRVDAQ

activity, active:
CC(C)OCCCNC(=O)CN1C(=O)/C(=C/c2ccccc2F)Oc2ccccc21 25%
CS(=O)(=O)c1ccc2nc(NC(=O)c3ccc(N4CCCC4=O)cc3)sc2c1 41.6%
Cc1c(-c2ccccc2)nc(N)c(C#N)c1-c1cccs1 29.3%
Cc1ccc(S(=O)(=O)c2nnn3c2nc(N2CCN(c4ccccn4)CC2)c2ccccc23)cc1 87.8%
O=C(NCc1ccc(Cl)cc1)c1cc2c(nc3sccn32)s1 25.1%
Fc1ccc(CNc2nc3ccccc3n3nnnc23)cc1 40.6%
COc1ccc(-n2ncc3c(N4CCc5ccccc54)ncnc32)cc1 56.3%
COc1ccccc1CC1(C)C(=O)Nc2ccc(OC(F)(F)F)cc21 (centres undefined) 51.9%
Cc1cc(Br)ccc1NC(=O)c1sc2ncn(CC(=O)N3CCN(c4ccccn4)CC3)c(=O)c2c1C 58.2%
CN(C)c1ccc(/C=C2\NC(=S)N(Cc3ccccc3)C2=O)cc1 40.1%
COC(=O)c1c(NC(C)=O)sc(C(=O)Nc2ccccc2OC)c1C 32.9%
Cc1nc2nc(SCC(=O)Nc3cccc(F)c3)[nH]c2cc1Br 43.6%
Cc1cc(C)c2nc(SCC(=O)N(C)C3CCS(=O)(=O)C3)cc(C)c2c1 (centres undefined) 64%
COc1ccc(/C=C2\SC(=S)N(CCCC(=O)NC3CCCC3)C2=O)cc1OC 40.1%
CN1C(=O)c2cccc3c(N)ccc(c23)C1=O 275%

activity, inactive:
Cc1nnc(OCC(=O)NCCC2=CCCCC2)c2ccccc12 -2.75%
O=S(=O)(c1cccs1)N1CCCc2nc(-c3ccc(Br)cc3)ccc21 1.38%
COc1cc(C(=O)N2CCOCC2)cc(OC)c1OC -1.7%
CC(C)CN(C(=O)c1cccc(S(=O)(=O)N2CCCCC2)c1)C1CCS(=O)(=O)C1 (centres undefined) 5.44%
Cc1ccc(NC(=O)CSc2sc3c(O)cc(=O)[nH]c3c2C#N)cc1C -17.5%
O=C(NC1CC1)C(Cc1ccccc1)NS(=O)(=O)c1ccccc1F (centres undefined) 3.33%
CCC1(C)OC(=O)N(C)C1=O (centres undefined) -3.1%
COc1cccc(NS(=O)(=O)c2ccc3[nH]cc(C(=O)NCCCOC(C)C)c(=O)c3c2)c1 5.55%
Cc1nn(CC#N)c(=O)n1N(C)c1ncc(C(F)(F)F)cc1Cl 7.64%
CCCCCC1CC(COc2ccccc2)OC1=O (centres undefined) 3.77%
Cc1cc(Cl)ccc1NNC(=O)c1snnc1C 3.67%
CC(C)NC(=O)COCc1cc(-c2ccc3c(c2)OCO3)on1 3.84%
COc1ccc(CSc2nnc(-c3cccc(C)c3)n2C)cc1 9.69%
Cc1sc2ncnc(N3CCC(C(=O)Nc4ccc(F)cc4Cl)CC3)c2c1C 8.75%
C=CCOc1cccc(CNn2cn[nH]c2=S)c1 -6%
FC(F)(F)c1cccc(Cn2ccc3ccc(-c4ccc5ccn(Cc6ccccc6)c5c4)cc32)c1 -9.95%
C=CCN1C(=O)[C@@H](CC(=O)NCC2CCCCC2)[C@]2(C(=O)OC)CCCCC=C12 8.08%
CSc1ccc(Cl)c(C(=O)OCC(=O)N2CC(C)OC(C)C2)c1 (centres undefined) -1.82%
COc1ccc(-c2c(C#Cc3ccsc3)c3cc(-c4ccc(CN5CCOCC5)cc4)ccc3n2C)cc1 3.65%
Cc1ccc(S(=O)(=O)N2[C@@H](Cc3ccccc3)CO[C@H]2CC(=O)OCc2ccccc2)cc1 -1.88%
O=C(CN1CCN(S(=O)(=O)c2ccc(F)cc2)CC1)NC1CC1 6.03%
COC(=O)Cn1c2ccc(C)cc2c2nc(C)sc21 5.92%
CCCCCCCCCCCCCCCCO 2.41%
COc1ccccc1NC(=O)COC(=O)CNC(=O)C1CCCCC1 -2.69%
Cc1ccc(N(C(=O)Cc2cccs2)C2C=CS(=O)(=O)C2)cc1Cl (centres undefined) 8.02%
COc1ccc(-c2nc3n(c(=O)c2C#N)CCS3)c(OC)c1 0.62%
Cc1ccc(CS(=O)(=O)CCC(=O)NCc2ccc(F)cc2)cc1 -2.15%
COc1ccc(-c2nn(C)c(=O)c3ccccc23)cc1CNC(=O)C1CCCCC1 -3.48%
CCCS(=O)(=O)NC(=O)C1(C)CCCN(C(=O)c2cccs2)C1 (centres undefined) -2.98%
Cc1noc(C)c1CCC(=O)O 4.26%
CCCCN1CCN(C(=O)c2ccc3c(c2)NC(=O)C(C)(C)O3)CC1 -3.01%
COc1ccccc1C(=O)Nc1ccnn1C1CCN(Cc2cnn(C)c2)CC1 4.21%
CCN(CC)CCCC(C)Nc1ccnc2cc(Cl)ccc12 (centres undefined) -0.22%
CC(=O)N1CCCN(C2=Nc3ccccc3Sc3ccccc32)CC1 -0.32%
CC1(C)C2CC[C@]3(C)C(C(=O)C=C4[C@@H]5C[C@@](C)(C(=O)O)CC[C@]5(C)CC[C@]43C)[C@@]2(C)CC[C@@H]1O (some centres undefined) -5.93%
COc1ccc(CCC(C)N2CCc3ccccc3C2)cc1 (centres undefined) 1.36%
Cc1ccc2nc(-c3ccc(NC(=O)CN(C)S(=O)(=O)c4ccccc4)cc3)sc2c1 8.26%
C[C@H]1CCC/C=C/C(=O)c2c(O)cc(O)cc2CC(=O)O1 -5.09%
CCOC(=O)c1cc(S(=O)(=O)NCCc2ccc(OC)c(OC)c2)cn1C 1.86%
Cc1ccc(C)c2c1cc(C)c1nnc(SCC(=O)Nc3cccc(C(=O)O)c3)n12 -2.26%
C=CCN1[C@H](CC(C)C)COc2cccc(N3CCCC3)c2S1(=O)=O 5.72%
CCOC(=O)c1cc(-c2nnc(-c3cc(OC)c(OC)c(OC)c3)o2)c(C)nc1C 9.45%
COc1ccc(C(=O)CN2C(=O)NC3(CCc4ccccc43)C2=O)c(OC)c1 (centres undefined) 6.28%
CCn1c(CNC(=O)c2ccco2)nnc1SCC(=O)Nc1cccc(F)c1 -8.25%
C=CCNC(=O)c1ccc2c3n(nc2c1)-c1ccc(C)cc1CO3 0.44%
CC1(Cc2cccc(C#N)c2)C(=O)Nc2ccc(-c3cccc(C(F)(F)F)c3)cc21 (centres undefined) 0.78%
O=C(Nc1ccccc1F)c1ccccc1-c1ccccc1 8.73%
Cc1ccc(CC(=O)Nc2cccc(C#N)c2)cc1 0.97%
O=C(CS(=O)(=O)c1cn(Cc2cccc(F)c2)c2ccccc12)N1CCCCC1 -9.9%
CCOc1ccccc1N1CCN(C(=S)Nc2ccc(S(N)(=O)=O)cc2)CC1 -6.97%
Cc1ccc2c(cnn2C(=O)CCC(=O)NC2CCCC2)c1 8.51%
O=C1c2ccccc2C(Nc2ccc3c(c2)OCCO3)N1Cc1ccco1 (centres undefined) -1.18%
COc1ccc(S(=O)(=O)N(C)CC(=O)NCCCN2CCOCC2)cc1Cl 3.3%
C/C(=N\NC(N)=S)c1ccncc1 0.98%
CN(C)S(=O)(=O)c1ccc(N2CCCC2)c(C(=O)Nc2cccc(F)c2)c1 6.34%
S=C1Nc2cc(Cl)ccc2Sc2ccccc21 -3.11%
O=C(O[C@@H]1[C@H](Cc2ccccc2)NS(=O)(=O)[C@H]2C[C@@H]3C=C[C@]12O3)c1ccccc1Br 4.17%
Cc1cc(Nc2cccc(C)c2C)n2ncnc2n1 0.88%
COc1ccc(C(=O)OCCN(C)C2CN(Cc3cn(Cc4cccc(C)c4)nn3)S(=O)(=O)C2)cc1OC (centres undefined) -5.04%
CCOC(=O)c1c(NC(C)=O)sc2c(O)c(Br)ccc12 -1.09%
COc1cc2c(cc1OC)[C@@H](Cc1cc(OC)c(OC)c(OC)c1)[N+](C)(CCCOC(=O)CC/C=C/CCC(=O)OCCC[N+]1(C)CCc3cc(OC)c(OC)cc3[C@H]1Cc1cc(OC)c(OC)c(OC)c1)CC2 (some centres undefined) 4.74%
CC(=O)Nc1ccc(S(=O)(=O)N2CCN(S(=O)(=O)c3cccs3)CC2)cc1 -1.45%
CC(C)(C)OC(=O)C[C@@H]1C/C=C\C[C@H](CC(=O)N[C@@H](CO)Cc2ccccc2)C(=O)N[C@H](Cc2ccccc2)COC1=O -3.46%
CC(=O)c1cc2c(cc1NC(=O)Cn1nc(-c3ccc(F)cc3)ccc1=O)OCO2 1.35%
CC(Oc1ccccc1)C(=O)N[C@@H]1C(=O)N2[C@@H]1SC(C)(C)[C@@H]2C(=O)O (some centres undefined) -0.45%
Cc1cc(NC(=O)Cn2nc(C(F)(F)F)c3c2CCCC3)no1 -1.28%
CCC(C(=O)NC1CCCCC1)N(C(=O)c1snc(C(N)=O)c1N)c1ccc(OC)cc1OC (centres undefined) 2.92%
COc1cc(/C=C/C(=O)n2cnc3ccccc32)cc(OC)c1OC 11.5%
Cc1ccc2nc(SCc3nnc(-c4ccccc4[N+](=O)[O-])o3)c(C#N)cc2c1 -0.86%
